From PubChem BioAssay
Sm TGR inh – qHTS Assay for the Inhibitors of Schistosoma Mansoni Peroxiredoxins | Potency, µM (top dose mostly 114 µM), most hits filed as inhibitors | hit rate 3% among 360,000 | Schistosoma mansoni thioredoxin glutathione reductase (TGR), Q962Y6 | purified TGR, DTNB reduction, TNB absorbance 405 nm; active means well fitted inhibition curve with a large enough effect; inconclusive means small, poorly fitted or top-dose-only effect; inactive means no such curve, though single readings can be large or run the other way; further: nearly all actives have a fitted effect of over 60% in size
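TGR 20 nM + NADPH 100 uM (dispensed conc.), cpd preinc 15 min RT; start with NADPH (500 uM addition) then DTNB (15 mM addition). Kinetic TNB absorbance, 405 nm filter. Four-parameter Hill fit across titration.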
SARS PLP yeast – qHTS of Yeast-based Assay for SARS-CoV PLP; hit rate 0.19% among 330,000; S. cerevisiae expressing SARS-CoV PLpro, growth rescue; Potency, µM (doses to about 32.9 µM), usual class: activators; AID 485353, 2010; calls by dose curve; further: nearly all actives have a fitted effect of over 55% in size
Numbers stand for hits; i = inactive; ? = inconclusive; nt = not tested or not shown. Rows were chosen to be rich in hits. Some 3% of all compounds tested hit in one or more screens of this group.

SMILES	Sm TGR inh	SARS PLP yeast
CCc1ccc(NC(=O)C2CCN(c3cc(C)nc4c(-c5ccc(Cl)cc5)c(C)nn34)CC2)cc1	i	nt
O=C(NCc1ccccc1)c1cnc2sc(N3CCCC3)nn2c1=O	i	nt
Nc1c(N2CCOCC2)cc(Cl)c2nonc12	i	i
Cc1cc(N2C(=O)CC(N3CCC(n4c(=O)[nH]c5ccccc54)CC3)C2=O)no1 (stereo not drawn)	22µM	i
O=C(NCCc1ccc(Cl)cc1)C(=O)NCC(c1cccs1)S(=O)(=O)c1ccccc1 (stereo not drawn)	i	nt
Cc1ccc(OCc2nnc(SCC(=O)Nc3ccccc3C(C)C)o2)cc1	i	nt
COC(=O)CN1C(=O)CSc2ccc(S(=O)(=O)Nc3ccc(F)c(Cl)c3)cc21	i	nt
CCn1c2ccccc2c2cc(NC(=O)c3coc(=O)c(Br)c3)ccc21	i	i
Cc1oc(-c2cccc(Cl)c2)nc1CSc1nc2ncccc2[nH]1	i	nt
COc1ccc(C(=O)N2CCCCC2CCN2CCCCC2)cc1 (stereo not drawn)	i	nt
C1=C(c2ccccc2)CCN(c2ncnc3nc[nH]c23)C1	50µM	i
Fc1ccc(-c2noc3ncnc(Nc4ccc(F)cc4F)c23)cc1	i	nt
COC(=O)CNC(c1ccccc1)c1cc(Br)ccc1NC(=O)CNC(=O)OCc1ccccc1 (stereo not drawn)	i	i
CCc1ccc(NC(=O)CCNS(=O)(=O)c2ccc3c(c2)CCCC(=O)N3)cc1	i	nt
Cc1ccc(N(C(=O)c2snc(C(N)=O)c2N)C(C(=O)NC2CCCC2)c2ccc(C)o2)cc1 (stereo not drawn)	i	i
O=C(O)c1cc(N2N=C(C(F)(F)F)/C(=C/C=C/c3ccco3)C2=O)ccc1Cl	10µM	i
CCS(=O)(=O)c1ncc(Cl)c(C(=O)N2CCN(c3cccc(Cl)c3)CC2)n1	7.1µM	nt
Cc1sc2nc(CN3CCCC3)nc(Cl)c2c1C	7.08µM	i
CCC(=NCCN1CCOCC1)c1c(O)n(-c2ccccc2C)c(=O)[nH]c1=O	28µM	i
COc1cc2oc(=O)c(CC(=O)NCc3ccc(OC)c(OC)c3)c(C)c2cc1Cl	i	nt
COc1ccc(OC)c(C(=O)CN2C(=O)N(c3ccc(C)cc3)S(=O)(=O)c3ccccc32)c1	i	nt
COCC(=O)N/N=C/c1c(C)[nH]n(-c2ccccc2)c1=O	i	i
CS(=O)(=O)c1ccc(C(=O)OCC(=O)NC(=O)C2CCCCC2)cc1[N+](=O)[O-]	7.1µM	i
CCCOc1ccccc1N1C(=O)CC(N2CCOCC2)C1=O (stereo not drawn)	?	i
CC(=O)NC(Cc1c[nH]c2ccccc12)C(=O)OCC(=O)Nc1ccc2c(c1)OCO2 (stereo not drawn)	10µM	i
SMILES	Sm TGR inh	SARS PLP yeast
O=C(CNC(=O)c1ccccc1F)OCc1nc2ccccc2s1	i	i
COc1ccc(CCNC(=O)C(=O)NCC(c2ccco2)S(=O)(=O)c2ccccc2)cc1 (stereo not drawn)	i	nt
CSc1nnc(N2C(=O)C(O)=C(C(=O)c3ccco3)C2c2ccc(F)cc2)s1 (stereo not drawn)	50µM	i
CCSc1nc2sc3c(c2c2[n+]1CC(CBr)O2)CCCC3 (stereo not drawn)	45µM	i
CC[N+](C)(CC)CCCCOc1ccc2c(c1)C(=O)c1cc(OCCCC[N+](C)(CC)CC)ccc1-2	5.6µM	i
CCn1c2ccccc2c2cc(NC(=O)c3ccc(Br)o3)ccc21	11.2µM	i
CCNC(=S)NS(=O)(=O)c1ccc(CC)cc1	?	i
CCN1C(=O)/C(=C\c2ccc(-c3ccc([N+](=O)[O-])cc3OC)o2)SC1=Nc1cccc(C(=O)O)c1	35µM	i
CCN(CC)C(=O)c1ccc2c(c1)C1C=CCC1C(C(=O)O)N2 (stereo not drawn)	0.45µM	i
COc1cc(NC(=O)CCS(=O)(=O)c2ccc3c(c2)CC(=O)N3C)cc(OC)c1OC	i	nt
COCCNC(=O)c1ccc2nc(CCc3ccccc3)oc2c1	i	nt
CCCCn1c(O)c(C(CC)=NCCN2CCCCC2)c(=O)[nH]c1=O	10µM	i
O=C(O)[C@H]1Cc2ccccc2CN1S(=O)(=O)c1ccc(F)cc1	i	i
O=C(O)COc1ccc2c(c1)O/C(=C\c1ccco1)C2=O	22µM	i
Cc1nc(-c2ccccc2)sc1-c1n[nH]c(=S)n1C	i	i
Cc1ccc(-n2ncc(C(=O)NCCN3CCC(Cc4ccccc4)CC3)c2C2CCN(C(=O)OC(C)(C)C)CC2)cc1	i	nt
COc1cc(C(C(=O)NCC2CCCO2)N(C(=O)Cn2nnc3ccccc32)c2ccc(OC)c(OC)c2)ccc1O (stereo not drawn)	45µM	i
O=C(O)c1ccc(-n2c(-c3ccccc3)n[nH]c2=S)cc1	i	i
Cc1ccc(S(=O)(=O)NC2CCCCCCC2)cc1	i	i
Cc1cccc(N2C(=O)CC(Sc3ncn[nH]3)C2=O)c1 (stereo not drawn)	7.1µM	i
CCOC(=O)C1CCC(CN(Cc2ccc(Cl)cc2)S(=O)(=O)c2ccc(F)c(C(=O)Nc3cccc(F)c3)c2)CC1 (stereo not drawn)	i	nt
CC(C)Nc1ccc(Nc2ccccc2)cc1	8.9µM	i
Cc1sc2nc(CN3CCCCC3)nc(Nc3ccc4c(c3)OCCO4)c2c1C	i	i
Cc1ccc(NC(=O)CSc2ncnc3c2sc2ccccc23)cc1C	i	nt
O=[N+]([O-])c1cc([As](=O)(O)c2ccc(O)c([N+](=O)[O-])c2)ccc1O	14µM	i
SMILES	Sm TGR inh	SARS PLP yeast
Cc1ccc(CSCC(=O)N(C)CC(=O)Nc2ccc(Br)cc2C)cc1	50.1µM	i
Cc1ccc(S(=O)(=O)c2cn(Cc3cccc(F)c3)c3cc(N4CCCC4)c(F)cc3c2=O)cc1	i	nt
CN(C)S(=O)(=O)c1ccc(C(=O)OCc2nnc(-c3ccccc3)o2)cc1	i	i
Cc1cccc(N2C(=O)CC(Sc3nccc(C)n3)C2=O)c1 (stereo not drawn)	i	i
O=C(COC(=O)c1cc(-c2ccco2)nc2ccccc12)NCc1ccccc1	?	i
O=C(C1=C(O)C(=O)N(c2ncccn2)C1c1cccc(Cl)c1)c1ccco1 (stereo not drawn)	45µM	nt
O=S(=O)(c1ccccc1)c1ncc(C(F)(F)F)cc1Cl	3.98µM	i
CCN1C=C(Cc2ccc(F)cc2)C2=C(C1)C(c1ccc(F)cc1)C(C#N)=C(N)O2 (stereo not drawn)	?	i
COc1ccc(NC(=O)Cn2c(=O)n(-c3ccc(C)cc3)c(=O)c3c2cnn3C)cc1	i	nt
CCOC(=O)c1c(C)oc2ncnc(NCCCN3CCN(c4cc(C)ccc4C)CC3)c12	i	nt
Clc1nssc1=Nc1ccc(Br)cc1	i	i
CCCCn1c(O)c(C(CC)=NCCCN(C)C)c(=O)[nH]c1=O	?	i
c1ccc(-c2nnc(CN3CCCCC3)o2)cc1	i	i
CCOc1cc(C(C(=O)NCC2CCCO2)N(C(=O)Cn2nnc3ccccc32)c2ccc(NC(C)=O)cc2)ccc1O (stereo not drawn)	22µM	i
